According to PubChem BioAssay AID488890 (Southern Research Specialized Biocontainment Screening …, 2010):
In all, about 320,000 compounds went through this assay and about 1,300 (0.41%) were called active. Not shown: some 3% with an inconclusive outcome. The rule behind the calls is not given here. A selection follows. Results with a measured potency or affinity are listed apart.

experiment: growth inhibition of non-replicating M. tuberculosis (AID 488890); conditions: Mycobacterium tuberculosis non-replicating, at 25 µM, stronger effect = higher value;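 note: plate controls were DMSO cells for no effect and high antibiotic wells for full effect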

Compound	inhibition
CCC(CO)N=CC1=C(O)C(C(=O)c2ccccc2)CCC1=O (centres undefined)	4.93%
CC(=O)Nc1ccc(NC(=O)CSc2nnc(-c3cc4ccccc4o3)n2C)cc1	-4.95%
COc1cc(C(=O)O)c2ccccc2n1	-12.4%
COc1cccc2nc3cc(C)c(C)cc3nc12	39.2%
CC(CNC(=O)CN1C(=O)C(=O)N(C2CCCC2)C1=O)c1ccccc1 (centres undefined)	21.6%
O=C(O)C1=NN(c2ccccc2)C(=O)CC1	1.61%
COc1cc(CNCCO)cc(Br)c1OCc1ccccc1Cl	79%
COc1cc(CNCCO)cc(Br)c1OCc1ccccc1	28.5%
CCOc1cc(CNCCO)cc(Br)c1OCc1ccccc1	75.9%
CCOc1cc(CNCCO)cc(Br)c1OCc1cccs1	73.5%
COCCNC(=O)COc1coc(CN2CCN(Cc3ccccc3)CC2)cc1=O	0.19%
Cc1cccc(C(=O)NNC(=O)c2csc(N3CCOCC3)n2)c1C	-2.47%
CCOc1ccc2oc(C(=O)NNC(=O)c3csc(N4CCOCC4)n3)c(C)c2c1	75.8%
CCN(N=Nc1cccc([N+](=O)[O-])c1)c1cccc([N+](=O)[O-])c1	-3.89%
CC1(C)CC(=O)C(N=Nc2cccc([N+](=O)[O-])c2)=C(O)C1	-5.61%
COCC(C)n1c(SCC(=O)N2CCOCC2)nc2ccccc2c1=O (centres undefined)	3.46%
CCC(C)[C@H](NC(=O)[C@@H]1CSC2c3ccccc3C(=O)N21)C(=O)N1CCCCC1 (some centres undefined)	12.4%
O=C(O)c1ccc(-c2nnc(-c3ccc([N+](=O)[O-])cc3)o2)cc1	-2.79%
Oc1ccc(-c2nnc(SCc3ccccc3)o2)cc1	77.5%
O=C(CSc1nnc(-c2ccc(O)cc2)o1)Nc1ccccc1	63.5%
OCC#CCSc1nnc(-c2ccncc2)o1	23.9%
O=C(CSc1nnc(-c2ccncc2)o1)c1cccc([N+](=O)[O-])c1	70.5%
Cc1ccc(C(=O)CSc2nnc(-c3ccccc3)o2)cc1	64.9%
COc1ccc(-c2nnc(SCC#CCO)o2)cc1OC	45.7%
CCSc1nnc(-c2ccncc2)o1	0.24%

Compound	inhibition
CCOCCCNC(=O)c1cc2c(s1)-c1ccccc1SC2	9.76%
CC(=O)Nc1nccc(-c2cc(-c3ccccc3)no2)n1	2.66%
COc1ccccc1N(CC(O)Cn1c2ccccc2c2ccccc21)S(=O)(=O)c1ccccc1 (centres undefined)	31.5%
Cc1ccccc1C(=O)NNC(=O)c1ccc2nc[nH]c2c1	8.7%
COc1ccc(S(=O)(=O)Nc2cccc3c2O[C@H](CN(C)S(=O)(=O)c2ccc(Cl)cc2)[C@H](C)CN([C@H](C)CO)C3=O)cc1	51.4%
O=c1c2ccccc2ncn1-c1ccc(Cl)c(Cl)c1	1.67%
COc1cc(Cl)cc(C=O)c1OCC(=O)O	8.45%
COc1ccc(CCNC(=O)C2CCCN2C(=O)Nc2ccc(Cl)cc2)cc1OC (centres undefined)	20.8%
Cc1ccc(CSc2nnc(-c3cccc4ccccc34)o2)cc1	14.4%
Cc1ccccc1-c1nnc(SCC#N)o1	15.7%
C#CCSc1nnc(-c2sc3ccccc3c2Cl)o1	71.8%
C=CCSc1nnc(-c2cccc3ccccc23)o1	5.5%
C#CCSc1n[nH]c(=O)n1-c1cccc(C(F)(F)F)c1	3.27%
O=C(N/N=C/c1c(O)n(-c2ccc(Cl)cn2)c(=O)c2ccccc12)C1CC1	6.8%
O=C(CCNc1n[nH]c(=O)[nH]c1=O)N/N=C\c1cccc(OCc2ccccc2)c1	10.7%
Cc1cc(NC(=O)c2ccc(Cn3cc([N+](=O)[O-])cn3)o2)no1	14.1%
COc1cccc(NC(=O)CC(=O)c2ccc([N+](=O)[O-])cc2)c1	47%
CC(=O)Nc1ccc(NC(=O)c2ccc(-c3ccc([N+](=O)[O-])cc3)o2)cc1	28.3%
COc1ccc(NC(=O)c2ccc(C(=O)c3ccccc3)o2)cc1	-11.3%
COc1cccc(NC(=O)CNC(=O)c2ccc([N+](=O)[O-])cc2)c1	12.4%
COc1cccc(NC(=O)c2ccccc2)c1	4.57%
COc1ccc(CCNC(=O)c2ccc(-c3ccc([N+](=O)[O-])cc3)o2)cc1OC	60.1%
Cc1ccccc1NC(=O)c1ccc(Cn2cc([N+](=O)[O-])cn2)o1	46.5%
CSc1nc2n(n1)C(C)C1=C(CCCC1=O)N2 (centres undefined)	-15.3%
CC(=O)Nc1ccc(NC(=O)c2ccc(S(=O)(=O)N(C)c3ccccc3)cc2)cc1	-4.01%

Compound	inhibition
COc1ccc(C(=O)OCc2c(-c3ccccc3)ncc3ccccc23)cc1	14.9%
Cc1cccc(C(=O)NCCC(=O)Nc2ccc(C#N)cc2)c1	-25.3%
Cc1cccc2nc(CSc3ccccc3C(=O)O)cn12	24.4%
Cc1cc(C)cc(NC(=O)C2CCCN(c3ncccn3)C2)c1 (centres undefined)	0.57%
c1cc(-c2cc3cc4c(cc3cn2)OCO4)cs1	53.8%
O=S(=O)(CCN1CCN(c2ccccn2)CC1)c1ccc(F)cc1	3.07%
O=S(=O)(c1cc(Cl)ccc1Cl)N1CCN(c2ccccn2)CC1	6.68%
CC(=O)Cn1c2ccccc2n2nc(CCC(=O)O)c(=O)nc12	-25.9%
CC1CCN(C(=O)COC(=O)c2cc3ccccc3oc2=O)CC1	11.8%
O=C(OCC(=O)N1CCCC1)c1ccccc1O	71.7%
CC1CCN(C(=O)c2cc3ccccc3cc2O)CC1	62%
NC(=O)C1CCN(C(=O)COc2ccc(Nc3ccccc3)cc2)CC1	24.7%
O=C(c1cc2ccccc2cc1O)N1CCCC1	5.6%
Cc1cccc(C(=O)OCC(=O)N2CCCCCC2)c1	12%
O=C(OCC(=O)N1CCN(C(=O)COC(=O)c2ccc(O)cc2O)CC1)c1ccc(O)cc1O	-2.13%
O=C(COc1ccc(Cl)cc1)OCC(=O)N1CCCCCC1	70.8%
O=[N+]([O-])c1cccc(-c2csc(N/N=C/c3cccc(O)c3)n2)c1	4.67%
COc1ccc(C(OC(=O)c2ccco2)C(=O)NC2CCCC2)cc1 (centres undefined)	-11.4%
CCc1ccc(C(=O)NCc2cnn(C)c2)s1	6.54%
Cc1ccc(SCC(=O)O/N=C(\N)c2cccnc2)cc1	67.7%
O=C(/C=C/Nc1ccc(Oc2ccccc2Cl)cc1)c1ccco1	61.8%
Cc1cccc(-n2ccnc2SCC(=O)Nc2nccs2)c1	15.5%
O=C(Cc1nc2ccccc2[nH]1)c1ccc([N+](=O)[O-])cc1	6.15%
O=C(NCc1nc2ccccc2[nH]1)c1ccc([N+](=O)[O-])cc1	4.71%
